CHT PAM: allosteric activators of human choline transporter CHT; Q9GZV3; CHT-expressing cells, membrane potential dye, choline EC20; active compounds read high; LV-AA mutant CHT in HEK293 cells; B-score at 10 µM; hit rate 0.49% among 310,000; AID 488977;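 active = initial fluorescence not abnormally high and integrated response B-score, plate-corrected, over 3 SD above library mean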
Target sequence (Q9GZV3 whole entry, looked up): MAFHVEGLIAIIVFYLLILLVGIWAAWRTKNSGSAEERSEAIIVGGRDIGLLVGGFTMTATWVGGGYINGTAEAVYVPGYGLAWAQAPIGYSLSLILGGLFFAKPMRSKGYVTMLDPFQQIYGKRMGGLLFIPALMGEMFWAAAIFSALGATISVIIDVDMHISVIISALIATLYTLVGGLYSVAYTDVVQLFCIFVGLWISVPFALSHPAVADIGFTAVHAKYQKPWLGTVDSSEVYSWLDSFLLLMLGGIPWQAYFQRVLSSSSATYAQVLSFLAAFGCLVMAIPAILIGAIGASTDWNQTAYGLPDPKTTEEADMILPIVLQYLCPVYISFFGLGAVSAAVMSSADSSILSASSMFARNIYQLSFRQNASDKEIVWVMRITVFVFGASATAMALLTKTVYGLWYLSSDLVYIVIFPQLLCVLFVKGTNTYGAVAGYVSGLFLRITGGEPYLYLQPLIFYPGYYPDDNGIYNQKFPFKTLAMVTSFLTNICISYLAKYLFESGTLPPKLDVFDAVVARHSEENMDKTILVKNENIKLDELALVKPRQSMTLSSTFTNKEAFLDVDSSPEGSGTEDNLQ
GPR7 antag: blocks human GPR7 receptor signaling | GPR7-expressing cells, fluorescence antagonist assay | inhibition, % at 4.4 µM | hit rate 1.1% among 290,000; in the data active = inhibition above about 16%, passing the limit was not always enough;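 also: cells stimulated with the agonist NPW; 0% = agonist with vehicle and 100% = vehicle without agonist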
ANO1 block: mouse TMEM16A channel inhibition, primary screen; HEK293 TMEM16A/YFP iodide influx fluorescence, ionomycin; normalized B-score (activity score, 25-100; higher = stronger inhibition) at 10 µM; hit rate 1.2% among 310,000; AID 588511;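 active = ratio plate-corrected score three or more library SD toward inhibition, starting fluorescence score within five deviations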;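 also: score derived from kinetic fluorescence span divided by baseline fluorescence per well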
Kir21 inh: Kir2.1 (mouse) channel inhibition; HEK293-Kir2.1, FluxOR thallium flux fluorescence; active compounds read low; B-score at 10 µM; hit rate 0.85% among 310,000; AID 1672;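 active = fluorescence ratio B-score at or below minus 3 SD of library scores, with starting-brightness B-score within 2 SD, cut at about -4.2 in these data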;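 also: channel flux triggered by added potassium and thallium sulfate stimulus; B-score of peak minus minimum fluorescence over baseline after thallium stimulus; more negative B-score means stronger Kir2.1 block with less thallium influx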
TMEM16A act: activators or potentiators of mouse TMEM16A chloride channel. HEK293 TMEM16A/YFP-H148Q/I152L, iodide quench fluorescence; active compounds read low. B-score at 10 µM. AID 623877. hit rate 0.3% among 340,000. Q8BHY3;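 active = fluorescence-ratio B-score plate-corrected deviation score at least 3 library SD below zero, with starting fluorescence score within 5 deviations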;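 also: channel opened by trigger with iodide after compound preincubation; score built on the fluorescence ratio of max minus min over baseline; more negative score means more quench and so TMEM16A activation or potentiation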
CHT block: human CHT choline transport inhibition; Q9GZV3; CHT-expressing cells, membrane potential dye, choline response; active compounds read low; B-score at 10 µM; hit rate 0.86% among 310,000;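 active = B-score over 3 SD under the library average, and starting fluorescence ratio not unusually high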;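 also: choline stimulus applied at its EC90 after an EC20 pre-addition; B-score computed on integrated fluorescence ratio after choline addition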
CHT block conf: confirmation of human choline transporter CHT inhibitors; shares compounds with CHT block; CHT-expressing cells, choline membrane potential dye; LV-to-AA substituted CHT, HEK293 cells; CHT activity remaining % of control (active compounds read low), % at 10 µM; hit rate 70% among 2,400;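 active = choline transporter activity left, mean of duplicates at 10 µM, below buffer-only control mean minus 3 SD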;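 also: depolarization triggered by choline at its EC90 following an EC20 pre-addition; 0% = hemicholinium-3 full block and 100% = buffer-only control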
HEK293 MPD ctr: CHT inhibitor counter-screen hit in parental HEK293 cells; shares compounds with CHT block; AID 493222; membrane potential dye, choline response; active = decrease or increase beyond buffer ±3SD; hit rate 4% among 2,400; membrane potential ratio readout (active if shifted either direction beyond buffer ±3SD; no single direction) at 10 µM;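 also: parental cells lack the transporter so any hit is non-specific; ratio is peak minus trough fluorescence over baseline after EC90 choline challenge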
Starred values were filed as active, the others as inactive. A selection: hits, their analogues and other compounds. The true share with any hit is near 3.7%.

Screening CC1CCCC(NC(=O)CSc2ccc(F)cc2)C1C (stereo unspecified) returned CHT PAM inactive, GPR7 antag 3, ANO1 block inactive, Kir21 inh -0.9, TMEM16A act inactive and CHT block inactive.
For Cc1ccc(C)c(C(=O)COc2ncnc3ccccc23)c1 the results were CHT PAM inactive, GPR7 antag -7, ANO1 block inactive, Kir21 inh -1.4, TMEM16A act inactive, CHT block -5.2*, CHT block conf 42%* and HEK293 MPD ctr inactive.
Screening CCOC(=O)c1c(C)[nH]c(C(=O)CN2C(=O)NC(C)(c3ccc4ccccc4c3)C2=O)c1C (stereo unspecified) returned CHT PAM inactive, GPR7 antag -4, ANO1 block inactive, Kir21 inh 0.64, TMEM16A act inactive and CHT block inactive.
COc1ccc(CNS(=O)(=O)c2ccc3c(c2)CC(C)N3C(=O)C2CC2)cc1 (stereo unspecified) was read as CHT PAM inactive, GPR7 antag 23, ANO1 block inactive, Kir21 inh 0, TMEM16A act inactive, CHT block -5*, CHT block conf inactive and HEK293 MPD ctr inactive.
CCSc1nc(C)nc2sc(C)c(C)c12 was read as CHT PAM inactive, GPR7 antag -5, ANO1 block inactive, Kir21 inh 0.63, TMEM16A act inactive and CHT block inactive.
O=C1NC(c2ccccc2)=C(c2ccc3ccccc3n2)C(c2ccncc2)N1 (stereo unspecified) was read as CHT PAM inactive, GPR7 antag 2, ANO1 block inactive, Kir21 inh 2.2, TMEM16A act inactive, CHT block -6.3*, CHT block conf 47%* and HEK293 MPD ctr inactive.
For CCc1ccc(-n2c(C)cc(/C=N/NC(=O)OC)c2C)cc1 the results were CHT PAM inactive, GPR7 antag 2, ANO1 block inactive, Kir21 inh -0.63, TMEM16A act inactive, CHT block -8.6*, CHT block conf 62%* and HEK293 MPD ctr inactive.
For O=C(c1ccc(O)cc1)c1ccc(O)cc1O the results were CHT PAM inactive, GPR7 antag -13, ANO1 block inactive, Kir21 inh 1, TMEM16A act inactive and CHT block inactive.
`COc1ccc(OC)c(S(=O)(=O)N2CCC(C(=O)N3CCc4ccccc4C3)CC2)c1` gave CHT PAM inactive, GPR7 antag -1, ANO1 block inactive, Kir21 inh -0.98, TMEM16A act inactive, CHT block inactive, CHT block conf inactive and HEK293 MPD ctr inactive.
CCOc1ccc(NC(=O)CN(C)C(=O)C2CC(=O)N(CCc3ccccc3)C2)cc1OCC (stereo unspecified) was read as CHT PAM inactive, ANO1 block inactive, Kir21 inh -0.36, TMEM16A act inactive and CHT block inactive.
For CCNC(=O)C1(c2ccccc2)CCCC1 the results were CHT PAM inactive, GPR7 antag -9, ANO1 block inactive, Kir21 inh -1.1, TMEM16A act inactive, CHT block -6.8*, CHT block conf inactive and HEK293 MPD ctr inactive.
`O=C(CN1C(=O)NC2NC(=O)NC21)NN=C1CCCC1` (stereo unspecified) gave CHT PAM inactive, GPR7 antag -9, ANO1 block inactive, Kir21 inh 0.69, TMEM16A act inactive, CHT block -20*, CHT block conf inactive and HEK293 MPD ctr inactive.
For Cc1noc(C)c1COC(=O)c1ccc(F)c(S(=O)(=O)N2CCCCC2)c1 the results were CHT PAM inactive, GPR7 antag -7, ANO1 block inactive, Kir21 inh -1.1, TMEM16A act inactive, CHT block -5*, CHT block conf 69%* and HEK293 MPD ctr inactive.
